Values without a mark were called inactive. No rule for the calls is given here.
Biological target: Pantothenate synthetase (Mycobacterium tuberculosis (strain ATCC 25618 / H37Rv)) (UniProt P9WIL5)
Experiment: Coupled enzyme confirmation of inhibitors against recombinant Mtb PanC (AID 375);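 also: 0% = full reaction with vehicle and 100% = no enzyme background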
Settings: coupled enzyme assay; at 10 µM, active compounds read high

Sequence of Pantothenate synthetase (Mycobacterium tuberculosis (strain ATCC 25618 / H37Rv)) (P9WIL5 whole entry, looked up): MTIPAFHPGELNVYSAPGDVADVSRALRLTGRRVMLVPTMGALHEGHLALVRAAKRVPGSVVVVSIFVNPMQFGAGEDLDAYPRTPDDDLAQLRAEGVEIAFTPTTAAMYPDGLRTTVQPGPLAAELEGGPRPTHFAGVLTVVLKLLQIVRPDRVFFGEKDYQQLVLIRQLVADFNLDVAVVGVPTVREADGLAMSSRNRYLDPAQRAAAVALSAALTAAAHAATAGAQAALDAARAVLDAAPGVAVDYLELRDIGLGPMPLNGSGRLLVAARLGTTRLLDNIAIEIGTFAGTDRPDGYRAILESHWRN

| Structure (SMILES) | inhibition [%] |
| --- | --- |
| CCOC(=O)C1CSC(CC(=O)Nc2ccc(Cl)cc2)C(=O)N1 (configuration not stated) | 0 |
| Cc1cc(C)c2c(n1)nn1c(N3CCN(c4ccccc4C)CC3)cc(C)nc21 | 4 |
| CCOC(=O)N1CCC2(O)CCCCC2C1c1ccc(F)cc1 (configuration not stated) | 1 |
| Cc1cnc(-c2nnc(N(C)C(=O)C3CCOC3)s2)cn1 (configuration not stated) | 3 |
| O=C1c2ccccc2C(=O)N1CC(O)Cn1nnc2ccccc21 (configuration not stated) | 0 |
| CS(=O)(=O)C1=C(O)C(=O)N(c2ccccc2)C1c1ccccc1 (configuration not stated) | 5 |
| CCN1CCCC1CNC(=O)c1cc2c(=O)n(C)c3ccccc3c2n1C (configuration not stated) | 0 |
| COC(=O)C1=C(C)Nc2nnnn2C1c1cccs1 (configuration not stated) | 8 |
| O=C1COc2ccc(C(=O)COC(=O)CCc3ccc(S(=O)(=O)N4CCOCC4)cc3)cc2N1 | 8 |
| Cc1cccc(N(CC(=O)Nc2ccc(CC#N)cc2)S(C)(=O)=O)c1 | 2 |
| CC(Oc1ccc(Cl)cc1Cl)C(=O)Nc1ncccn1 (configuration not stated) | 0 |
| COc1ccc(OC)c(C(=O)c2nc3c(n2O)CCCCC3)c1 | 0 |
| N#CC(C(=O)C1CCCCC1)c1nc2ccccc2[nH]1 (configuration not stated) | 0 |
| Cc1ccc2c(CC(=O)OCc3csc(C)n3)coc2c1 | 0 |
| CCCCC(=O)Nc1nn(CCC)c2nc3ccccc3cc12 | 0 |
| COC(=O)c1[nH]c(C)c(/C(O)=C2\C(=O)C(=O)N(CCN3CCOCC3)C2c2cccs2)c1C (configuration not stated) | 4 |
| N#Cc1cc2ccccc2nc1SCC(=O)Nc1ccccc1N1CCOCC1 | 0 |
| O=C(CCSc1ccccc1)N1CCN(C(=O)c2ccco2)CC1 | 0 |
| CCn1c(CSc2ncccn2)nnc1SCC(=O)N1c2ccccc2CC1C (configuration not stated) | 6 |
| CCCn1c(SCC(=O)NC(C)(C)C)nnc1C(C)C | 3 |
| O=C(Nc1cccc2c1CCCC2)C1CCN(c2nnnn2-c2ccccc2)CC1 | 5 |
| CCc1c(C(=O)Nc2cc(C)ccc2OC)[nH]c(C)c1C(C)=O | 0 |
| CC1(C)Cc2cccc(OCC(O)CN3CCN(c4ccccn4)CC3)c2O1 (configuration not stated) | 0 |
| Cc1ccc(-c2nc3ccccc3[nH]2)s1 | 0 |

| Structure (SMILES) | inhibition [%] |
| --- | --- |
| O=C(CSc1nnc(-c2cccs2)o1)N1CCOCC1 | 0 |
| CCOC(=O)C1=C(C)N=c2s/c(=C\c3cccn3C)c(=O)n2C1c1cccc(OC)c1OC (configuration not stated) | 0 |
| CSc1ccccc1NC(=O)c1noc2c1CCC2 | 0 |
| COCCOC(=O)c1[nH]c2c(c1C)C(=O)CC(c1ccco1)C2 (configuration not stated) | 3 |
| CCNC(=O)Cn1cnc2c1c(=O)n(C)c(=O)n2C | 0 |
| CN(C)c1nc(Nc2ccc(Cl)cc2)nc(OCC#N)n1 | 6 |
| CCCn1c(N2CCN(CC(=O)NCc3cccs3)CC2)nc2ccccc21 | 9 |
| O=C(COC(=O)Cc1cccc(C(F)(F)F)c1)NCC1CCCO1 (configuration not stated) | 3 |
| Cc1ccccc1-c1nc(CN2CCC(C(=O)NCc3cccnc3)CC2)c(C)o1 | 0 |
| NS(=O)(=O)c1ccc(NC(=O)CSc2nnc(Cc3cccs3)n2-c2ccccc2)cc1 | 1 |
| O=C(CCS(=O)(=O)c1cc(Br)cc2c1N(C(=O)C1CC1)CC2)NCC1CCCO1 (configuration not stated) | 0 |
| Cc1nc2ccc(N3C(=O)CCC3=O)cc2[nH]1 | 5 |
| Cc1cc(=O)n(C)c(=O)n1CCCCCN1CCCC1 | 0 |
| CCNC(=O)COc1ccc(Br)cc1Cl | 4 |
| Cc1ccc2oc(=O)c3cnn(CC(=O)NCCC(C)C)c3c2c1 | 0 |
| O=C(NCc1ccco1)C1CCN(C(=O)c2cc3sccc3n2Cc2ccc(F)cc2)CC1 | 5 |
| Nc1nonc1C(=O)NCCNCc1cc(Br)ccc1OCc1ccccc1F | 0 |
| Cc1ccc(C(C(=O)NC(C)(C)C)N(C(=O)c2csnn2)c2cccc(F)c2)o1 (configuration not stated) | 0 |
| Cc1cc(C)nc(N(C#N)CC(=O)N2CCC(C(N)=O)CC2)n1 | 1 |
| CC1CCc2nn(CC(=O)NCCN3CCOCC3)cc2C1 (configuration not stated) | 0 |
| CC(NC(=O)COc1ccc(Br)cc1)C(=O)O (configuration not stated) | 0 |
| COc1ccc(-c2ccc(=O)n(Cc3cc(=O)n4ccccc4n3)n2)cc1 | 0 |
| O=C(O)c1cccc(NC(=O)C23CC4CC(C2)CC(n2cnc(Cl)n2)(C4)C3)c1 | 1 |

Source: PubChem BioAssay
